# Values joined by “and” are separate entries in the source; they are usually repeats but may differ in a detail not shown here. Equal values may be shown once. Records with an inconclusive call do not appear. A call without a number means that no potency is given here. Active and inactive are the calls of the source. Calls follow the shape of the dose curve; as a rule, active = well fitted curve in the direction sought with a large enough effect in the repeat runs; inconclusive = weak or mixed curves; inactive = no such curve, though single readings can be large; an effect the other way counts as inactive or inconclusive.
# Test system: not listed separately
# Assay: qHTS assay to identify small molecule antagonists of the estrogen related receptor (ERR) signaling pathway from Tox21 library - cell viability counter screen (AID 1224834); also: nearly all actives have a fitted effect of over 30% in size
# Conditions: ERR reporter cells viability, CellTiter-Fluor, 17.5 h; series mostly up to 92.4 µM
# How it was run: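 CellTiter-Fluor fluorescence measured; ERR cells; 17.5 h compound incubation at 37 C; 30 min reagent step.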
# Potency is read from the fitted curve at half-maximal effect.
row,Compound,Potency
1,CCCCCCCCc1ccc(O)cc1,61.5 µM (active)
2,O=C(CCCN1CCC2(CC1)C(=O)NCN2c1ccccc1)c1ccc(F)cc1,inactive
3,CCCCN(CCCC)C(=S)[S-].CCCCN(CCCC)C(=S)[S-].[Zn+2],15.3 µM (active)
4,Clc1ccc(COC(Cn2ccnc2)c2ccc(Cl)cc2Cl)cc1 (centres undefined),45.3 µM (active) and 48.4 µM (active) and 26.6 µM (active)
5,CC[C@H](C)[C@H]1O[C@]2(C=C[C@@H]1C)C[C@@H]1C[C@@H](C/C=C(\C)[C@@H](O[C@H]3C[C@H](OC)[C@@H](O[C@H]4C[C@H](OC)[C@@H](O)[C@H](C)O4)[C@H](C)O3)[C@@H](C)/C=C/C=C3\CO[C@@H]4[C@H](O)C(C)=C[C@@H](C(=O)O1)[C@]34O)O2,16.1 µM (active)
6,Clc1ccc(CO/N=C(\Cn2ccnc2)c2ccc(Cl)cc2Cl)c(Cl)c1,26.6 µM (active)
7,O=C(O)c1cc[c]([Hg][Cl])cc1,13.7 µM (active)
8,CCCCCCCCCCCCCCC(Br)C(=O)O (centres undefined),inactive
9,c1ccc(Nc2ccc3ccccc3c2)cc1,inactive
10,CCC(C)c1cc([N+](=O)[O-])cc([N+](=O)[O-])c1OC(=O)C=C(C)C (centres undefined),27.3 µM (active)
11,COc1cccc(C(=O)CCN[C@@H](C)[C@H](O)c2ccccc2)c1,inactive
12,C[CH2][Hg][N]1C(=O)C2C(C1=O)C1(Cl)C(Cl)=C(Cl)C2(Cl)C1(Cl)Cl (centres undefined),13 µM (active)
13,[CH3][Hg][Cl],60.9 µM (active)
14,CC(C)OC(=S)S,inactive
15,C=CC(=O)OCCCCOC(=O)C=C,54.5 µM (active)
16,O=C(CCl)Nc1ccccc1,30.6 µM (active)
17,O=CC(Br)(Br)Br,24.3 µM (active)

# Target: Luciferin 4-monooxygenase (Photinus pyralis) (UniProt P08659)
# Sequence (P08659 whole entry, looked up): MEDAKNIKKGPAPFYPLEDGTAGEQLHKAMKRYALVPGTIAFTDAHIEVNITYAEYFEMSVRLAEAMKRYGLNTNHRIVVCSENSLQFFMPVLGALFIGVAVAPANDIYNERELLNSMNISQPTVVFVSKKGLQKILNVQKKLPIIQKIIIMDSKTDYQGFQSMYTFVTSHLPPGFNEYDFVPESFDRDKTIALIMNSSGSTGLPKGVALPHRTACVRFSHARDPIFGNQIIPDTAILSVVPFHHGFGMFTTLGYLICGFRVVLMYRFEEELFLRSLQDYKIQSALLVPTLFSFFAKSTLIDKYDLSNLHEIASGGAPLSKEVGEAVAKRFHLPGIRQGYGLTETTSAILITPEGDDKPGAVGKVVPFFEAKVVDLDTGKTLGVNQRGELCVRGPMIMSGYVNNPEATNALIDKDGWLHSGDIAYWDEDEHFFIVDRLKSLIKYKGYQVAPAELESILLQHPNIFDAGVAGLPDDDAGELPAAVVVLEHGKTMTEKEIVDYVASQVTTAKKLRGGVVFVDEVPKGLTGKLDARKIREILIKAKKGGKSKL
# Assay: qHTS assay to identify small molecule inhibitors of firefly luciferase (AID 1224835); also: nearly all actives have a fitted effect of over 25% in size
# Conditions: purified P. pyralis luciferase, luminescence inhibition; series mostly up to 115 µM
# How it was run: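 Quantitative HTS format; KM concentrations of both substrates. Purified P. pyralis FLuc activity quantified from luminescence images.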
row,Compound,Potency
1,CC1(c2ccc(Oc3ccccc3)cc2)OC(=O)N(Nc2ccccc2)C1=O (centres undefined),inactive
2,CC(C)OC(=O)C(O)(c1ccc(Cl)cc1)c1ccc(Cl)cc1,inactive
3,CCCCCCCCCCCCCCCC[N+](C)(C)C,inactive
4,CC(C)CC(C)Nc1ccc(Nc2ccccc2)cc1 (centres undefined),39.3 µM (active)
5,CC(=O)O[C@H]1CC[C@@]2(C)C(=CC[C@@H]3[C@@H]2CC[C@]2(C)C(=O)CC[C@@H]32)C1,inactive
6,c1ccc2c(c1)OCC(C1=NCCN1)O2 (centres undefined),inactive
7,CCCOCC(=Nc1ccc(Cl)cc1C(F)(F)F)n1ccnc1,inactive
8,Cc1cc(C(C)(C)c2cc(C)c(O)c(C)c2)cc(C)c1O,inactive
9,Oc1ccc(C2(c3ccc(O)cc3)c3ccccc3-c3ccccc32)cc1,inactive
10,CC(C)(C)C(O)/C(=C\c1ccc(Cl)cc1Cl)n1cncn1 (centres undefined),inactive
11,CCc1nn(C)c(C(=O)NCc2ccc(C(C)(C)C)cc2)c1Cl,inactive
12,O=C(CCCN1CCC2(CC1)C(=O)NCN2c1ccccc1)c1ccc(F)cc1,inactive
13,Cc1cc(SCc2sc(-c3ccc(C(F)(F)F)c(F)c3)nc2C)ccc1OCC(=O)O,44.8 µM (active)
14,CCCCN(CCCC)C(=S)[S-].CCCCN(CCCC)C(=S)[S-].[Zn+2],inactive
15,CC1CCC(C(C)C)C(OC(=O)c2ccccc2N)C1 (centres undefined),inactive
16,Clc1ccc(COC(Cn2ccnc2)c2ccc(Cl)cc2Cl)cc1 (centres undefined),inactive
17,CC(C)(C)C(O)C(Oc1ccc(-c2ccccc2)cc1)n1cncn1 (centres undefined),inactive
18,CC[C@H](C)[C@H]1O[C@]2(C=C[C@@H]1C)C[C@@H]1C[C@@H](C/C=C(\C)[C@@H](O[C@H]3C[C@H](OC)[C@@H](O[C@H]4C[C@H](OC)[C@@H](O)[C@H](C)O4)[C@H](C)O3)[C@@H](C)/C=C/C=C3\CO[C@@H]4[C@H](O)C(C)=C[C@@H](C(=O)O1)[C@]34O)O2,inactive
19,Clc1ccc(CO/N=C(\Cn2ccnc2)c2ccc(Cl)cc2Cl)c(Cl)c1,inactive
20,O=C(O)c1cc[c]([Hg][Cl])cc1,5.03 µM (active)
21,c1ccc(Nc2ccc3ccccc3c2)cc1,22.3 µM (active) and 31.7 µM (active)
22,CCC(C)c1cc([N+](=O)[O-])cc([N+](=O)[O-])c1OC(=O)C=C(C)C (centres undefined),inactive
23,COc1cccc(C(=O)CCN[C@@H](C)[C@H](O)c2ccccc2)c1,inactive
24,C[CH2][Hg][N]1C(=O)C2C(C1=O)C1(Cl)C(Cl)=C(Cl)C2(Cl)C1(Cl)Cl (centres undefined),5.35 µM (active)
25,NC(=O)c1ccc(N)nc1,inactive
26,[CH3][Hg][Cl],5.62 µM (active)
27,CC(C)OC(=S)S,inactive
28,C=CC(=O)OCCCCOC(=O)C=C,inactive
29,O=C(CCl)Nc1ccccc1,inactive
30,O=CC(Br)(Br)Br,17.8 µM (active)

# Test system: not listed separately
# Assay: qHTS assay to identify small molecule agonists of the constitutive androstane receptor (CAR) signaling pathway - cell viability counter screen (AID 1224836); also: nearly all actives have a fitted effect of over 45% in size
# Conditions: HepG2-CYP2B6-hCAR viability, CellTiter-Fluor, 23 h, PK11195 added to every well; series mostly up to 92.4 µM
# How it was run: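 HepG2 cells stably carrying hCAR and a CYP2B6-2.2kb reporter were plated 4 h, then given compounds at 15 concentrations plus PK11195 (final 0.75 uM). After 23 h at 37 C, viability was read by CellTiter-Fluor fluorescence.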
row,Compound,Potency
1,CC(C)OC(=O)C(O)(c1ccc(Cl)cc1)c1ccc(Cl)cc1,inactive
2,CCCCCCCCCCCCCCCC[N+](C)(C)C,54.5 µM (active)
3,O=C(CBr)c1ccc(O)cc1,inactive
4,CC(=O)O[C@H]1CC[C@@]2(C)C(=CC[C@@H]3[C@@H]2CC[C@]2(C)C(=O)CC[C@@H]32)C1,inactive
5,c1ccc2c(c1)OCC(C1=NCCN1)O2 (centres undefined),23.7 µM (active)
6,CN(C)C(=S)S,19.7 µM (active) and 6.81 µM (active) and 27.3 µM (active)
7,CC(C)(C)C(O)/C(=C\c1ccc(Cl)cc1Cl)n1cncn1 (centres undefined),74 µM (active)
8,CCCCCCCCc1ccc(O)cc1,69 µM (active)
9,O=C(CCCN1CCC2(CC1)C(=O)NCN2c1ccccc1)c1ccc(F)cc1,5.96 µM (active)
10,Cc1cc(SCc2sc(-c3ccc(C(F)(F)F)c(F)c3)nc2C)ccc1OCC(=O)O,inactive
11,CCCCN(CCCC)C(=S)[S-].CCCCN(CCCC)C(=S)[S-].[Zn+2],21.7 µM (active)
12,CC1CCC(C(C)C)C(OC(=O)c2ccccc2N)C1 (centres undefined),inactive
13,Clc1ccc(COC(Cn2ccnc2)c2ccc(Cl)cc2Cl)cc1 (centres undefined),45.3 µM (active) and 54.3 µM (active)
14,CC(C)(C)C(O)C(Oc1ccc(-c2ccccc2)cc1)n1cncn1 (centres undefined),inactive
15,CC[C@H](C)[C@H]1O[C@]2(C=C[C@@H]1C)C[C@@H]1C[C@@H](C/C=C(\C)[C@@H](O[C@H]3C[C@H](OC)[C@@H](O[C@H]4C[C@H](OC)[C@@H](O)[C@H](C)O4)[C@H](C)O3)[C@@H](C)/C=C/C=C3\CO[C@@H]4[C@H](O)C(C)=C[C@@H](C(=O)O1)[C@]34O)O2,32.2 µM (active)
16,CCCCCCCCCCCCCCC(Br)C(=O)O (centres undefined),inactive
17,c1ccc(Nc2ccc3ccccc3c2)cc1,inactive
18,CCC(C)c1cc([N+](=O)[O-])cc([N+](=O)[O-])c1OC(=O)C=C(C)C (centres undefined),61.1 µM (active)
19,COc1cccc(C(=O)CCN[C@@H](C)[C@H](O)c2ccccc2)c1,inactive
20,C[CH2][Hg][N]1C(=O)C2C(C1=O)C1(Cl)C(Cl)=C(Cl)C2(Cl)C1(Cl)Cl (centres undefined),14.6 µM (active)
21,NC(=O)c1ccc(N)nc1,inactive
22,[CH3][Hg][Cl],24.3 µM (active)
23,Nc1ccc(Cl)cc1C(=O)c1ccccc1,inactive
24,CC(C)OC(=S)S,inactive
25,COc1cccc2c1C(=O)c1c(O)c3c(c(O)c1C2=O)C[C@@](O)(C(=O)CO)CC3OC1CC(N2CCOC(OC)C2)C(O)C(C)O1 (some centres undefined),0.119 µM (active)
26,O=C(CCl)Nc1ccccc1,48.6 µM (active)
27,O=CC(Br)(Br)Br,30.5 µM (active)
